Key:
[1] = molecular target: Sphingosine kinase 1 (Homo sapiens) (UniProt Q9NYA1); conditions: at 1 µM;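 also: mean SPHK1 inhibition value reported from the GSK PKIS kinase panel screen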
[2] = molecular target: T1, Sphingosine kinase 2 (Homo sapiens) (UniProt Q9NRA0); conditions: at 0.1 µM
T1 sequence (whole entry): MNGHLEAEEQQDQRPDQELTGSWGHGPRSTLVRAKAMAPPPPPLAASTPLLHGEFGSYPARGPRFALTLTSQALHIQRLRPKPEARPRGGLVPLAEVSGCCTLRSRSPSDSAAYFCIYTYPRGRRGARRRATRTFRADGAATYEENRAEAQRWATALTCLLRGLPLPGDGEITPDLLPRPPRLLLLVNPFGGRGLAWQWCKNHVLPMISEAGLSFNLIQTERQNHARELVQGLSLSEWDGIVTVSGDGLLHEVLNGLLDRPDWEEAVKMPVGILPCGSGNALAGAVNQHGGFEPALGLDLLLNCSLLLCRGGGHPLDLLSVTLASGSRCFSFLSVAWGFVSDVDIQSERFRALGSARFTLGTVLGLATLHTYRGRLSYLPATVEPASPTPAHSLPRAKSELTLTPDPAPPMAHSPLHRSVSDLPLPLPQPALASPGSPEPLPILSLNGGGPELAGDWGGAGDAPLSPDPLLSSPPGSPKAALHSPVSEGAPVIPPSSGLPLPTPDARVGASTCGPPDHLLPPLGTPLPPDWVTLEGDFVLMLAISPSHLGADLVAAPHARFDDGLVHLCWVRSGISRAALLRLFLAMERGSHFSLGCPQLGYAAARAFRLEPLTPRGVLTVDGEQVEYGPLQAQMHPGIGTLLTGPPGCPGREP

[3] = molecular target: T1, Sphingosine kinase 2 (Homo sapiens); conditions: at 1 µM
[4] = molecular target: Casein kinase II subunit alpha (Homo sapiens) (UniProt P68400); conditions: at 0.1 µM
[5] = molecular target: Casein kinase II subunit alpha (Homo sapiens) (UniProt P68400); conditions: at 1 µM
[6] = molecular target: T2, Inhibitor of nuclear factor kappa-B kinase subunit alpha (Homo sapiens) (UniProt O15111); conditions: at 0.1 µM
T2 sequence (whole entry): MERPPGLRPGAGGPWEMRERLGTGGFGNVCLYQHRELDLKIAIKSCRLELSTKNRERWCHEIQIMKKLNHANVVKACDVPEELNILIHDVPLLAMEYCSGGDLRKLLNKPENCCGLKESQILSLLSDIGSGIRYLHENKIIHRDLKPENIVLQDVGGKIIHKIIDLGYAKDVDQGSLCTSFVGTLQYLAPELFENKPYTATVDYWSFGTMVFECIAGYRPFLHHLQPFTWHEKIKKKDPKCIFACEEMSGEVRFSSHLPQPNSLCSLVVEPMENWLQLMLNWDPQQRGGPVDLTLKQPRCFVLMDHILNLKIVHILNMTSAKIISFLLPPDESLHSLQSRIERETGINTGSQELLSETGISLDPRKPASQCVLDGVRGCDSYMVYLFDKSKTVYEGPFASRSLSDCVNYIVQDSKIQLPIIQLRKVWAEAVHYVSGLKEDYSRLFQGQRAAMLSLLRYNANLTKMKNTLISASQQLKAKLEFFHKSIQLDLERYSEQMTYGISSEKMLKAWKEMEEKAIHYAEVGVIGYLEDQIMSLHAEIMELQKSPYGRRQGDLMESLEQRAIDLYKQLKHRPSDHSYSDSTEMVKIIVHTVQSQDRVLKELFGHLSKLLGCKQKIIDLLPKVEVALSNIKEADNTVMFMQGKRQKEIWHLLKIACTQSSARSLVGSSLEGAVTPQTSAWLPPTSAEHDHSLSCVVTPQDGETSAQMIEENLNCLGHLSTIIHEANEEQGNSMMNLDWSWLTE

[7] = molecular target: T2, Inhibitor of nuclear factor kappa-B kinase subunit alpha (Homo sapiens); conditions: at 1 µM
[8] = molecular target: T3, Inhibitor of nuclear factor kappa-B kinase subunit beta (Homo sapiens) (UniProt O14920); conditions: at 0.1 µM
T3 sequence (whole entry): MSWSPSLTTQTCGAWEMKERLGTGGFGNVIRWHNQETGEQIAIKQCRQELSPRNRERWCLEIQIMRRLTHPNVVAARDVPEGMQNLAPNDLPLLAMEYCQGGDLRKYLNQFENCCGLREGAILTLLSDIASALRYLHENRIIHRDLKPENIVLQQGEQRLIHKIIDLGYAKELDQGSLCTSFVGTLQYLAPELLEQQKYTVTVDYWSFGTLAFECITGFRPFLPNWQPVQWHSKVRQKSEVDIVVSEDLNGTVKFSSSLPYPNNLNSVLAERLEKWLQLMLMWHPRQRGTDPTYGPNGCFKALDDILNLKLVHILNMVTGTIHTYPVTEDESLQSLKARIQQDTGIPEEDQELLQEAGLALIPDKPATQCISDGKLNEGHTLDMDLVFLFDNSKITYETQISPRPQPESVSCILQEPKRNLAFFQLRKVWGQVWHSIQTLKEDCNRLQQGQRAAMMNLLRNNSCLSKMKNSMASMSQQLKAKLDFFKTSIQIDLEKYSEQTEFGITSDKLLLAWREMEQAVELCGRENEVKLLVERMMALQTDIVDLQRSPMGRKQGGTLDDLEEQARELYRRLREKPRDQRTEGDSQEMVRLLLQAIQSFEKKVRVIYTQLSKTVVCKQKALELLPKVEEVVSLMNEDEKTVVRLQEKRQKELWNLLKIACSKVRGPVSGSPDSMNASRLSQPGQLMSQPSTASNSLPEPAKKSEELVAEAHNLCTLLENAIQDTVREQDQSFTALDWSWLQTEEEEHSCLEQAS

[9] = molecular target: T3, Inhibitor of nuclear factor kappa-B kinase subunit beta (Homo sapiens); conditions: at 1 µM
[10] = molecular target: T4, Inhibitor of nuclear factor kappa-B kinase subunit epsilon (Homo sapiens) (UniProt Q14164); conditions: at 0.1 µM
T4 sequence (whole entry): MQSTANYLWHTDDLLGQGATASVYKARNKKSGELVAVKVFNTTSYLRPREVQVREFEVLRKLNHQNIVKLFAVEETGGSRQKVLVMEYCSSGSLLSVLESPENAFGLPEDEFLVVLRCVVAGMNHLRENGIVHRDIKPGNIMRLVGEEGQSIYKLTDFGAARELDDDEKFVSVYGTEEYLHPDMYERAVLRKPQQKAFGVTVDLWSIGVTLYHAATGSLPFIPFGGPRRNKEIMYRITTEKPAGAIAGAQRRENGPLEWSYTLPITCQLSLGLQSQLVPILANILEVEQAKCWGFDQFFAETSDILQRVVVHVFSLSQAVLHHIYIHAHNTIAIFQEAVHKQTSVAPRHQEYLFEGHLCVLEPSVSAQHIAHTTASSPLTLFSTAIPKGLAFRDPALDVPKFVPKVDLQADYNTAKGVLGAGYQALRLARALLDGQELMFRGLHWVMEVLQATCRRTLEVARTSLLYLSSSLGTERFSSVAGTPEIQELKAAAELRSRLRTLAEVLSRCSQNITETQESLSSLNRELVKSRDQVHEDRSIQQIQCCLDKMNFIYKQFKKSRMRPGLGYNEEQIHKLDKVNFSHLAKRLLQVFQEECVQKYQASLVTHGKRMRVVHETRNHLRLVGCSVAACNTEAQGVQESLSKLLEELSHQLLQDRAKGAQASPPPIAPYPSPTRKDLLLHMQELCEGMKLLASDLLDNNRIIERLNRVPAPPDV

[11] = molecular target: T4, Inhibitor of nuclear factor kappa-B kinase subunit epsilon (Homo sapiens); conditions: at 1 µM
[12] = molecular target: T5, Serine/threonine-protein kinase Nek1 (Homo sapiens) (UniProt Q96PY6); conditions: at 0.1 µM
T5 sequence (whole entry): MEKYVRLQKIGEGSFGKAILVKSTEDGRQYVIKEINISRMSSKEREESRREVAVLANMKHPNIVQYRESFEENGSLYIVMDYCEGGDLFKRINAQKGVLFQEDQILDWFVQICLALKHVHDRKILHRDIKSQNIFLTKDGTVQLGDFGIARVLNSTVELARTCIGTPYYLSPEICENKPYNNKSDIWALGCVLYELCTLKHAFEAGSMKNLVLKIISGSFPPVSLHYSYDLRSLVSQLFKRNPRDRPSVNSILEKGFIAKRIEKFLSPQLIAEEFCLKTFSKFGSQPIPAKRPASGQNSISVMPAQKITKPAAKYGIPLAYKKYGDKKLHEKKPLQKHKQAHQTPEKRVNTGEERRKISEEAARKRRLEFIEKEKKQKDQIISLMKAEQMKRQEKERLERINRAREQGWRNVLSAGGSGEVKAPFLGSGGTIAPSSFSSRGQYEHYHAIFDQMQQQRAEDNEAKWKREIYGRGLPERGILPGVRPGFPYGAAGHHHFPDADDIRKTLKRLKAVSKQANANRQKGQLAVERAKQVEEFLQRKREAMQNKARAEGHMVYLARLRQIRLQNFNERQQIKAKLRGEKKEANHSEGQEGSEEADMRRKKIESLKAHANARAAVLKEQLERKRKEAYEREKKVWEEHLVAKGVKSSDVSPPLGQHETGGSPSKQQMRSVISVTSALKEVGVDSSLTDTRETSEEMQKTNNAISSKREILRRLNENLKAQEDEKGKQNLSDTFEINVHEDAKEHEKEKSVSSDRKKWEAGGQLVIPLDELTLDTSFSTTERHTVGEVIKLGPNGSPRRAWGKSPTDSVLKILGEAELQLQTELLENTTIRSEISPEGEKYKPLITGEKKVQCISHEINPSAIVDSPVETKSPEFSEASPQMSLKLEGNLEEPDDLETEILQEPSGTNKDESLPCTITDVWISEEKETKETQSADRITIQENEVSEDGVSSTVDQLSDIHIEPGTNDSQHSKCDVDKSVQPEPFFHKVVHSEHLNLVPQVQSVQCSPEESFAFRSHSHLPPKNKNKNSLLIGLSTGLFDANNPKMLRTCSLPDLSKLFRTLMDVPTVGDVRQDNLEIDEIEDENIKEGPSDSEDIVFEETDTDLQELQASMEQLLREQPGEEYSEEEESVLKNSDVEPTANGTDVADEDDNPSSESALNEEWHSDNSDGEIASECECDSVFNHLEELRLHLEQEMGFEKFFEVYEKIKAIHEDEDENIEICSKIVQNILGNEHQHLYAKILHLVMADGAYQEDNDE

[13] = molecular target: T5, Serine/threonine-protein kinase Nek1 (Homo sapiens); conditions: at 1 µM
[14] = molecular target: T6, Serine/threonine-protein kinase Nek2 (Homo sapiens) (UniProt P51955); conditions: at 0.1 µM
T6 sequence (whole entry): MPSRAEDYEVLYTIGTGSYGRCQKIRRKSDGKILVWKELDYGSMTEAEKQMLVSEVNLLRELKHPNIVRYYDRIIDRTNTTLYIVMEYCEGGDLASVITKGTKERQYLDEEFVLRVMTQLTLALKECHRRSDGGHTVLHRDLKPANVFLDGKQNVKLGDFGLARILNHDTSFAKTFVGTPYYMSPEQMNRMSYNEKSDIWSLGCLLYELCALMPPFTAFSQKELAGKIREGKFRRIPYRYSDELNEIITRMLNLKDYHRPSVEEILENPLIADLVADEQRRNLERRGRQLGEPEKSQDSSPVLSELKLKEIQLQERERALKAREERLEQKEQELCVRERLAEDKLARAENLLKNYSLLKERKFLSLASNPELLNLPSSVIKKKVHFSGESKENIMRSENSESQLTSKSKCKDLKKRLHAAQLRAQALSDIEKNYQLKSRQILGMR

[15] = molecular target: T6, Serine/threonine-protein kinase Nek2 (Homo sapiens); conditions: at 1 µM
[16] = molecular target: Serine/threonine-protein kinase Nek6 (Homo sapiens) (UniProt Q9HC98); conditions: at 0.1 µM
[17] = molecular target: Serine/threonine-protein kinase Nek6 (Homo sapiens) (UniProt Q9HC98); conditions: at 1 µM
[18] = molecular target: Serine/threonine-protein kinase Nek7 (Homo sapiens) (UniProt Q8TDX7); conditions: at 0.1 µM
[19] = molecular target: Serine/threonine-protein kinase Nek7 (Homo sapiens) (UniProt Q8TDX7); conditions: at 1 µM
[20] = molecular target: T7, Serine/threonine-protein kinase Nek9 (Homo sapiens) (UniProt Q8TD19); conditions: at 0.1 µM;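 also: reported value is the mean percent inhibition of NEK9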
T7 sequence (whole entry): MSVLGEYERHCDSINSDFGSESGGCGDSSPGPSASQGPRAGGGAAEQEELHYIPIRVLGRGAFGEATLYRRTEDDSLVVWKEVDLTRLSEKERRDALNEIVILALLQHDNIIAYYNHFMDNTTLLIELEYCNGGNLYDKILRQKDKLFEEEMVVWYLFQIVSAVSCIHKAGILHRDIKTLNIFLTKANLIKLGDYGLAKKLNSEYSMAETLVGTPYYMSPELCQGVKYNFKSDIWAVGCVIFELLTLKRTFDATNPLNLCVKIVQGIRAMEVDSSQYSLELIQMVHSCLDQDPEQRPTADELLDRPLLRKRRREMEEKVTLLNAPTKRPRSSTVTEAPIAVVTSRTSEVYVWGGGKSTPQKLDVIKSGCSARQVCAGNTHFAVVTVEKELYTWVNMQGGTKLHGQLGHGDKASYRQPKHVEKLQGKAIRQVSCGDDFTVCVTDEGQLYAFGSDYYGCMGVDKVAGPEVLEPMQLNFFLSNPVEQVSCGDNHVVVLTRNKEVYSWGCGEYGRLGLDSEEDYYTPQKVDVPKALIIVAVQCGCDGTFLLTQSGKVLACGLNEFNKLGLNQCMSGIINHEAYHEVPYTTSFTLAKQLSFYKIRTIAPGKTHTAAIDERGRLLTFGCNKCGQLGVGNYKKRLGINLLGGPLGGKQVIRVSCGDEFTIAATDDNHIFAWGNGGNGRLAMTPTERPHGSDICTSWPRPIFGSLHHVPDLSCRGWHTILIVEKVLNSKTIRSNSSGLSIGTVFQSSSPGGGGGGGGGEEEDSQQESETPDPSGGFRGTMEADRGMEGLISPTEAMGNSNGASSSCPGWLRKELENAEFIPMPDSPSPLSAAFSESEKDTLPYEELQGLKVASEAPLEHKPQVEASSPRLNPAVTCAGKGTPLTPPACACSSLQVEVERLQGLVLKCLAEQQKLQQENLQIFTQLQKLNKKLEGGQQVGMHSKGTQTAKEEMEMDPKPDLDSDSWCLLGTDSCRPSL

Casein kinase II subunit alpha (Homo sapiens), sequence (P68400 whole entry, looked up): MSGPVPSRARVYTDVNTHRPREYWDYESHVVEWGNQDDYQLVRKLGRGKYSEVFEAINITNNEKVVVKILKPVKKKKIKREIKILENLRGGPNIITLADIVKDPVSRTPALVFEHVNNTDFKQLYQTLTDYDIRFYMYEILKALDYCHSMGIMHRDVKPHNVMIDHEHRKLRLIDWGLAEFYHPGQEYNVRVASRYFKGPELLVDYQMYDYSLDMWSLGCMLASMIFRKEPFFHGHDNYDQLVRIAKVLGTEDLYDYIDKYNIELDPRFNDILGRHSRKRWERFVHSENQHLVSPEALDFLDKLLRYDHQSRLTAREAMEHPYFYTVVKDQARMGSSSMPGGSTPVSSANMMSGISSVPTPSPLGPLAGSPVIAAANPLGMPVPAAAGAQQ
Serine/threonine-protein kinase Nek7 (Homo sapiens), sequence (Q8TDX7 whole entry, looked up): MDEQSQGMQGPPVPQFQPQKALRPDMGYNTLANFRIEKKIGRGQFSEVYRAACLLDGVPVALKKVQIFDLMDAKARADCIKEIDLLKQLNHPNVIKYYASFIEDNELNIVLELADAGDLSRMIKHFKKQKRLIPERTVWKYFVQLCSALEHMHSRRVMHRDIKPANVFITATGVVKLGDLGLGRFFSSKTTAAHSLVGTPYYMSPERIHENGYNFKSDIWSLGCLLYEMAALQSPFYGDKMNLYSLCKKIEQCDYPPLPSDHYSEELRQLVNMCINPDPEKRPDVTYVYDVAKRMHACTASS
Serine/threonine-protein kinase Nek6 (Homo sapiens), sequence (Q9HC98 whole entry): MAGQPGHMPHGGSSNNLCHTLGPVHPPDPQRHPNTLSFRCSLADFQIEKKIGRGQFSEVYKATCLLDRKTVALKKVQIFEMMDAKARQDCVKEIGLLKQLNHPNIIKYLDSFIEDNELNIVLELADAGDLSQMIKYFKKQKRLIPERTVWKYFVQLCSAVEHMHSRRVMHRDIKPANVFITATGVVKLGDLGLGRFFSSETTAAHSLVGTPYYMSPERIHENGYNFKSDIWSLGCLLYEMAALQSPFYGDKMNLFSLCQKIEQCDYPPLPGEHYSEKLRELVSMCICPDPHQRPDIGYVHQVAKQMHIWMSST
Sphingosine kinase 1 (Homo sapiens), sequence (Q9NYA1 whole entry): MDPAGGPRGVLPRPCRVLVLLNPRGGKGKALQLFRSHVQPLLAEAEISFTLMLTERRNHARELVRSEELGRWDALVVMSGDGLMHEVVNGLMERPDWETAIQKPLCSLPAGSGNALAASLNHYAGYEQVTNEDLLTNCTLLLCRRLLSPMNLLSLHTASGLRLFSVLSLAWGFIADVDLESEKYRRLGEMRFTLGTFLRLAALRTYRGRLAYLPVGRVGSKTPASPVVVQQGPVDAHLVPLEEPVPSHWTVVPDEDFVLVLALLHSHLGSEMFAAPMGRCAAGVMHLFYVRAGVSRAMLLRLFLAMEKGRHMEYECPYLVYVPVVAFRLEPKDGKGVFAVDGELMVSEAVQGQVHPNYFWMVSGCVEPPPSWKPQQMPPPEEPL

SMILES: NS(=O)(=O)c1cccc(Nc2cc(-c3ccc(F)cc3)n[nH]2)c1
- inhibition [1]: -0.2%
- inhibition [2]: 0.87%
- inhibition [3]: -0.06%
- inhibition [4]: 5.22%
- inhibition [5]: 13.6%
- inhibition [6]: 4.35%
- inhibition [7]: 11.3%
- inhibition [8]: 5.51%
- inhibition [9]: 4.5%
- inhibition [10]: 8.55%
- inhibition [11]: 8.08%
- inhibition [12]: 1.79%
- inhibition [13]: 3.87%
- inhibition [14]: 4.43%
- inhibition [15]: 6.1%
- inhibition [16]: 2.48%
- inhibition [17]: 6.59%
- inhibition [18]: 4.33%
- inhibition [19]: 4.76%
- inhibition [20]: 10.6%

— ChEMBL document CHEMBL1961873, “Compounds: GSK PKIS; Assays: Nanosyn kinase panel” (2012)
